Compounds with a hit are over-represented: about 4.6% of the library has one in this group of screens.
TRHR enhancer: TRH receptor (human) allosteric enhancement; P34981; TRHR cells, fluo-8 calcium fluorescence, EC20 TRH enhancement; enhancement, % at 2 µM; 0.66% of 360,000 active; in the data active = enhancement above about 30%
Target sequence (P34981 whole entry, looked up): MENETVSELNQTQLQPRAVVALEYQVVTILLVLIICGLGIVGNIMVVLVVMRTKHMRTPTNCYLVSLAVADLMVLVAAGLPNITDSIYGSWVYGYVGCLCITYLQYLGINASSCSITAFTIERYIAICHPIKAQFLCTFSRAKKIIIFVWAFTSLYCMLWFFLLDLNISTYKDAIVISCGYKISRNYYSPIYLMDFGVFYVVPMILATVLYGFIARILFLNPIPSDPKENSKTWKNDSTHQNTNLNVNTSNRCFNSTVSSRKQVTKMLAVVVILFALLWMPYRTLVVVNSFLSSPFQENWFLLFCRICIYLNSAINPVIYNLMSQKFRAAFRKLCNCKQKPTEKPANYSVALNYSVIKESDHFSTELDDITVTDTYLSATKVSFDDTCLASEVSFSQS
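TRHR-expressing cells loaded with fluo-8 calcium dye were read kinetically (ex 480/em 530) during compound addition, then stimulated with an EC20 of TRH (10 nM final). Enhancement of the Gq-mediated intracellular calcium response was scored.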
D1 antagonist: blocks dopamine activation of the human D1 receptor; HEK293 TREx D1 cells, calcium flux, dopamine EC80; stronger effect = lower value; activity change, negative = inhibition, % at 10 µM; 3.2% of 360,000 active; AID 504652; in the data active = activity change below about -30%
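Cells carrying a force-coupled, tetracycline-inducible human D1 receptor report calcium flux. Each well gets a 10 s baseline, compound with 180 s monitoring, then an EC80 dopamine stimulus with a second 180 s kinetic read.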
D1 PAM: enhances dopamine response at the human D1 receptor; P21728; HEK293 TREx D1 cells, calcium flux, dopamine EC20 potentiation; potentiation, % at 10 µM; 0.036% of 360,000 active; in the data active = potentiation above about 30%
D1 ag: agonists of human D1 dopamine receptor; P21728; HEK293 T-REx D1 cells, calcium flux, agonist mode; activation, % at 2 µM; 1% of 360,000 active; AID 504660
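Inducible HEK293 T-REx D1 cells, force-coupled to calcium signalling, were plated at 4000 cells/well with tetracycline and held overnight at 30 C. After no-wash calcium dye loading, compound-evoked calcium rise over 180 s flagged agonists.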
TRHR agonist: TRH receptor (human) agonism | P34981 | TRHR cells, calcium flux fluo-8, FDSS agonist mode | activation, % at 2 µM | 0.18% of 360,000 active
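Steps: seed TRHR cells overnight; add fluo-8 no-wash Ca dye, RT 30 min–1.5 h; record 10 s baseline; pin-transfer compounds; monitor fluorescence 1 cycle/s for the agonist window. Calcium increases flag candidate agonists.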
Numbers stand for hits; i = inactive; nt = no result given; ! = a repeat was not active. Cut-off read from the data, not from the text of the source, unless noted: active = activation above about 30%; inactive = the rest.

SMILES	TRHR enhancer	D1 antagonist	D1 PAM	D1 ag	TRHR agonist
Cc1cccc(-n2c(CNC(=O)Cc3ccccc3)n[nH]c2=S)c1	i	i	i	i	i
COc1ccc(OC)c2sc(N3CCN(C(=O)C4CC4)CC3)nc12	i	nt	i	i	i
O=C(O)CSCC(=O)N(Cc1ccccc1)c1nc(-c2ccccc2)c(-c2ccccc2)s1	i	-39	i	i	i
COc1ccc(F)cc1S(=O)(=O)Nc1cc2c3c(c1)CC(=O)N3CCC2	i	i	i	i	i
C[C@@H](C(=O)NCc1ccccc1)[C@@H]1C[C@@]1(C)[C@@H](NC(=O)OCc1ccccc1)c1ccccc1	i	i	i	i	i
COc1ccc(-c2cn3c(n2)sc2cc(C(=O)NC(C)C45CC6CC(CC(C6)C4)C5)ccc23)cc1 (centres undefined)	i	i	i	i	i
O=C(CCNS(=O)(=O)c1cccc2nsnc12)Nc1ccc(F)cc1	i	i	i	i	i
COc1cc2[nH]c(C(=O)NCc3ccccc3)cc2c(OC)c1OC	i	-36	i	i	i
O=C(Nc1cccc(O)c1)c1ccc(S(=O)(=O)N2CCCCCC2)cc1	i	i	i	i	i
CCCOc1cc(N(CC)CC)ccc1/C=C(/C#N)c1nc2ccc(C)cc2[nH]1	i	i	i	i	32
O=C(NCc1ccc(F)cc1)c1ccc(Nc2nc3ccccc3n3nnnc23)cc1	i	-30	i	i	i
Cc1ccccc1OCCSc1nc2ccc(NC(=O)c3ccccc3)cc2s1	i	-33	i	i	i
O=C(Cc1cccs1)N1CCN=C1SCc1ccccc1F	i	-36	i	i	i
COCCN=C1N[C@@H](c2ccccc2)C(C(=O)OC)=C(C)N1Cc1ccccc1	i	i	i	i	i
Cc1nn(CCCC(=O)NCCc2ccc(Cl)cc2)c(=O)c2nn(-c3ccccc3)c(C)c12	i	-33!	i	i	i
COc1ccc(CN(CC(=O)NC2CCCC2)C(=O)c2csnn2)cc1	i	-48.7	i	i	i
Cc1c(NC(=O)CSc2nnnn2C)c(=O)n(-c2ccccc2)n1C	i	-35	i	i	i
COc1ccccc1NS(=O)(=O)c1ccc(N/N=C(\C)C(C)C)c([N+](=O)[O-])c1	i	-31	i	i	i
CC(=O)N(/N=C1\Sc2ccccc2C1=O)c1ccccc1	i	-44	i	i	i
CCCOC(=O)c1ccc(NC(=O)c2cc(OC)c(OC)c(OC)c2Br)cc1	i	-36.4	i	i	i
Cc1nn(CCC(=O)NCc2ccc(N(C)C)cc2)c(=O)c2nn(-c3ccccc3)c(C)c12	i	-31!	i	i	i
O=C(NCc1ccccc1)C1CCCN(S(=O)(=O)c2ccc(Br)cc2)C1 (centres undefined)	i	i	i	i	i
CCC(=O)NC1(C(F)(F)F)C(=O)Nc2c1c(=O)n(C)c(=O)n2C (centres undefined)	i	-60.2	i	i	i
COc1ccc(-c2nn(-c3ccccc3)cc2C(=O)Nc2ccc(C(=O)O)cc2)cc1	i	i	i	i	i
Cc1cc(C)cc(NC(=O)N2CCCN(c3c(Cl)cncc3Cl)CC2)c1	i	-33	i	i	i
SMILES	TRHR enhancer	D1 antagonist	D1 PAM	D1 ag	TRHR agonist
CCc1cc2c(=O)oc(-c3ccccc3F)nc2s1	37	i	i	i	i
C=CCOc1ccc(CN(C)c2ccc(S(=O)(=O)N3CCN(C)CC3)cc2[N+](=O)[O-])cc1	i	-36	i	i	i
CCCNC(=O)C1CCC(Cn2c(=O)c3sccc3n(CC(=O)N(CC)CC)c2=O)CC1 (centres undefined)	i	i	i	i	i
Cc1ccccc1C(=O)N/N=C1\SCC(=O)N1Cc1ccco1	36.7	i	i	i	i
COc1ccc(NC(=O)CSc2nc(N)c(NC(=O)c3ccccc3F)c(=O)[nH]2)cc1	i	i	i	i	i
Cc1cnccc1NC(=O)c1cccs1	i	-41	i	i	i
CNc1c(NC(=O)c2ccc(OC)c(OC)c2)c(=O)oc2ccccc12	i	i	i	i	i
COc1ccc(C(NC(=O)C2CCCCC2)c2c(O)ccc3ccccc23)cc1 (centres undefined)	i	-46	i	i	i
CCN(CC)CCn1c2ccc(F)cc2c2nc(C)sc21	i	i	i	i	i
O=C(O)c1ccc(Cn2ccc3ccccc32)o1	i	-36	i	i	i
CC(=O)c1cccc(CN2CCCC(C(=O)c3ccc4c(c3)OCO4)C2)c1 (centres undefined)	i	i	i	i	i
COc1ccc(CCNC(=O)c2ccc(Cn3c(SCc4ccccc4)nc4cccnc43)cc2)cc1	i	i	i	i	i
NCCC(=O)N1c2ccccc2Sc2ccc(Cl)cc21	i	i	i	59.1	49.6
Nc1nc(N)c(S(=O)(=O)c2ccccc2)c(Nc2ccc(F)cc2)n1	i	i	i	i	i
O=C(NNC(=S)NC(=O)c1cccc([N+](=O)[O-])c1)c1ccc(O)cc1	i	i	i	i	i
CC1CCN(C(=O)c2cc(S(=O)(=O)N3CCCCC3)c[nH]2)CC1	i	-33	i	i	i
COc1ccc(CC(=O)OCC(=O)N2CCCc3ccccc32)cc1	i	-41	i	i	i
CCN(Cc1nc(-c2ccc(OC)cc2)oc1C)S(=O)(=O)c1ccc(Cl)cc1	i	i	i	i	i
COCCCNC(=O)c1cc2c(=O)n3cccc(C)c3nc2s1	i	-33!	i	i	i
COc1cccc(/C=N/NC(=O)CNC(=O)c2cccnc2)c1O	i	i	i	i	i
CC(=O)c1cc(-c2ccccc2)n(CCC(=O)NC(C)c2ccccc2)c1C (centres undefined)	i	i	i	i	i
CCN(CC)C(=O)c1sc2c(c1C)c(=O)n(-c1ccccc1)c(=O)n2CC(=O)Nc1ccc(C)cc1C	i	i	i	i	i
CCC1CCCCN1CCCNC(=O)c1ccc2c(c1)sc1nc(-c3ccc(F)cc3)cn12 (centres undefined)	i	i	i	i	i
COc1ccc(C2c3c4c(n(C)c3CCN2C)CCN(C)C4c2ccc(OC)cc2)cc1 (centres undefined)	i	-31.1	i	i	i
CCCn1c(=O)n(CC(=O)NCC2CCCO2)c(=O)c2c3c(sc21)COC(C)(C)C3 (centres undefined)	i	i	i	i	i

Screens: PubChem BioAssay, National Center for Advancing Translational Sciences (NCATS)
